Assay results reported in the supplement of paper PMC6555819.

tested on: VDR:RXRa (NR concentration 270 nM, RXRa partner concentration 90 nM); experiment: PBM binding z-score (relative to random genomic background probes); higher = stronger binding; sequences stand for … in GC…GCGATTGACAGCGTAGAATGAAGG
Method: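 Protein-binding microarray (Agilent 4x180K custom design, double-stranded 60-nt probes: 5' GC cap, 34-nt variable region, 24-nt constant primer region; full probe sequence given). Purified or IVT nuclear receptor:RXRα heterodimers (3:1 NR:RXRα, mostly 270:90 nM) or homodimers were incubated for 1 h in PBS with 2% milk and no ligand, then detected with Alexa488 antibodies. Fluorescence from o1-orientation probes (~5 replicates averaged) was converted to z-scores against 500 random hg19 background probes. Variable regions are seed direct-repeat (DR0–DR5) sites, all their single-nucleotide variants and half-site ablations.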

Sequence	PBM binding z-score
AGTCAAAGTACACTAGGTAACGTAAGATTCAGCT	-0.00797
TAGCCTAGGTCATTCAGGGGCCAGTACAGAAAGC	3.33
CCTACTGGGCCACGAACGGTCATTGATTCAGTGA	-0.227
GCTGCTAGGTCAGGTTGGTAAGCTAACGGGTACG	0.241
ATATGTAGGTTATCAGGTCATTCAGTTTGCGCAT	4.71
AGTAAAAGTTCATCTAGGTAACGTAAGATATGCT	4.57
ATATGTAGGTTACATCCGGGTCATTCAAGCTATG	4.17
TCATATAGGTTATACAGGTGAAAGTCGGCATCTA	2.48
TCTAGCAGGCCAGAGGGTGACTCAAGAGGTACGG	-0.421
ATCGAAAGGTCGAGGTGAGCATAGAGAAAGGGAA	2.36
ATCGAAAGGTCGAGGTAAGTATAGAGAAAGGGAA	2.36
AGTCAAAGTTCAGGACGAGGGAACGTAAAGCACG	2.05
CTCGAAAGGTCGTGCTAAGGTGAGTATACCAAAC	3.87
TCTATTAGTTGATTAGGGAAACCGAAACAGCGGA	0.846
TTATATAGGTAAATGCTAGGTGAAAGTCCGATCT	0.639
ATATGTAGGTTACATCCGGGTCATTGAGGCTATG	5.02
CTCGATAGGTCGGTTGAGGTGAGTATACGGATAA	0.436
AATACAGGGTCAATAGGCCAGAGTAGGTACGAAT	3.64
ATCTCTAGGTAACCAAGTGCAGTGAATGCCGAAC	1.3
ACAGACAGGTGGGTGAAGGTAACTCAGCTGGACG	-0.163

Sequence	PBM binding z-score
CCTAGCAGGCAAATCTGGGTCACTCAAGGCTTGA	0.335
ACTATTAGTTGACTTATGGCAACCGATACGACGC	0.458
AGAACGAGGGCACGCTCAGTTGATAGCAGAGTAG	1.4
ACAATTAGTTGAGACGAGGGCAACCGATAGGTTG	0.691
CTACCAACGTGAACAAGGTCGTTGATTACTATTC	2.05
TTGCCAAGGTGAGCTGAGGTCGTTGATCCAACTC	3.93
TCTTGTAGATCAGCAGGTTAACAAAGCTGGCCAA	0.696
TCTTGTAGATCAACAGGATGTTAAGAAAGATCGA	0.149
GCTAGTTGGTCAGTAAAAGATCACACACCGGTCG	-0.204
CGAACTAGGTCATCCAGTACAGTGAATACATTGA	5.08
CTCGAAAGGTCGGTTGAGGCGAGTATACGGATAA	0.809
CCTACTGGGCCATCAGGTCGTTGATATCAACGTT	0.18
CTACCAAGGTGAACAGGGTCGTTGATTACTATTC	5.66
AGTCAAAGTTCAGGACGAGGAAACGTAAAGCACG	2.2
CCTAGCAGGCCAGGGTCACGCAAGCATTTCGCTT	3.95
CCGAGTAGGCTATGGGGCATTCAGGCAACGGTGA	-0.947
CCGAGTAGGTGATGGGGCATTCAGGCAACGGTGA	-0.461
AGTCAACGTTCAGGACGAGGTAACGTAAAGCACG	-0.317
TCTAGCCGGCCAGAGGGTCACTCAAGAGGTACGG	1.41
ACAGACAGGTGATGAAGGTAACTTAGGCTATCAT	0.0593
